Source: PubChem (National Center for Advancing Translational Sciences (NCATS))
This is one part of a sample in which hits are shown more often than they occur.
LASV entry inh = blocks Lassa virus binding to or entry into cells | Lassa virus pseudotype entry inhibition, cell reporter | Potency, µM (titrated, usually from 37.9 µM), without a hit: at the highest dose activity change, negative = inhibition, actives largely listed as inhibitors | hit rate 1.2% among 300,000 | AID 540256; calls by dose curve; tested in HEK293 cells; note: potency is the fitted concentration of half-maximal effect; % is set by controls: 0 for no effect and ±100 for the full control effect; nearly all actives have a fitted effect of over 50% in size
Shiga inhibitor = blocks Shiga toxin action in Vero cells; Vero cells, Shiga toxin protein synthesis inhibition reporter; inhibition, % at 38.7 µM; hit rate 9.2% among 290,000; in the data active = inhibition mostly above about 28%, no sharp cut-off; inactive = mostly below about 43%; note: 0% is about no effect
VACV mCherry inh = vaccinia inhibition (mCherry reporter) | Vaccinia virus mCherry reporter infection, fluorescence | Potency, µM (doses to about 36.5 µM), for inactives: at the highest dose activity change, negative = inhibition, hits mostly inhibitors | hit rate 0.63% among 310,000 | AID 720579; calls by dose curve; tested in A549 cells; note: potency is the fitted concentration of half-maximal effect; % is set by controls: 0 for no effect and ±100 for the full control effect; nearly all actives have a fitted effect of over 35% in size
Marburg entry inh = inhibitors of Marburg virus binding or cell entry | Marburg virus pseudotyped entry inhibition, cell reporter | Potency, µM (titrated, usually from 37.8 µM), for the others: at the highest dose activity change, negative = inhibition, hits mostly inhibitors | hit rate 1.8% among 300,000; calls by dose curve; tested in HEK293 cells; note: potency is the fitted concentration of half-maximal effect; % is set by controls: 0 for no effect and ±100 for the full control effect
Vaccinia Venus = vaccinia inhibition (Venus reporter) | Potency, µM (series often up to 36.5 µM), for inactives: at the highest dose activity change, negative = inhibition, hits mostly inhibitors | Vaccinia virus Venus reporter expression, fluorescence | hit rate 0.46% among 330,000; calls by dose curve; tested in A549 cells; note: potency is the fitted concentration of half-maximal effect; % is set by controls: 0 for no effect and ±100 for the full control effect; nearly all actives have a fitted effect of over 30% in size
Cycloheximide cs = counter-screen hit for Shiga toxin inhibitors, cycloheximide; cell reporter, cycloheximide protein synthesis inhibition counterscreen; hit rate 12% among 300,000; max response, %; in the data active = max response mostly above about 13%, no sharp cut-off; inactive = mostly below about 14%; note: read at 38.3 µM for the half of the compounds with a filed dose; 0% is about no effect
An asterisk follows results filed as active; i = inactive; ? = inconclusive; nt = no result given; [ ] = dose if it differs, or a comment.

SMILES	LASV entry inh	Shiga inhibitor	VACV mCherry inh	Marburg entry inh	Vaccinia Venus	Cycloheximide cs
CCC12CN3CC(CC)(CN(C1)C3c1cccc(OC)c1O)C2=O (stereo not given)	-9%[46.1 µM]	nt	-2%	-5%[46.1 µM]	-8%	nt
Cc1cccc(Nc2ncnc3onc(-c4ccc(F)cc4)c23)c1C	nt	-5	i	nt	-16%	1
C[C@]12C[C@@](C)(C=C1C=Cc1ccc(F)cc1)C(=O)C[C@H]2c1ccc(F)cc1	?	nt	nt	5%[14.2 µM]	nt	nt
c1cncc(-c2nc(N3CCOCC3)c3c4c(sc3n2)CCC4)c1	1%	2	-6%	?	-14%	2
O=C(COc1ccccc1Cl)N1CCc2ccccc2C1	28%	nt	-1%	15%	-13%	4
CCn1c2ccccc2c2cc(NC(=O)C(=O)N3CCOCC3)ccc21	6%	86*	-24%	?	-9%	35*
CCNC(=S)N1CCCC(c2nc3ccc(C)cc3[nH]2)C1 (stereo not given)	nt	29	i	nt	-16%	9
O=C(Nc1ccc(SC(F)F)cc1)c1ccc2nccnc2c1	9%	41*	-14%	?	-21%	46*
c1ccc2[nH]c(CSc3nc4ccccc4o3)nc2c1	-8%	137*	i	10%	-17%	42*
CCOC(=O)c1c(C)oc2c1c(CN1CCN(CCO)CC1)c(O)c1ccccc12	11%	118*	-18%	?	-20%	36*
O=C(CCN1CCN(C(c2ccccc2)c2ccccc2)CC1)N/N=C/c1ccc(O)cc1	?	-4	-9%	?	-10%	-4
O=C(NNC(=O)c1ccccc1Br)c1ccccc1Cl	-3%[46.1 µM]	23	-5%	9%[46.1 µM]	-10%	19*
CCOC(=O)c1cccc(NC(=O)NCCc2c(C)nn(C)c2C)c1	-1%[46.1 µM]	nt	-18%	nt	2%	nt
CCNc1ccc2noc3c2c1C(=O)c1ccccc1-3	-11%	21	-16%	-4%	124%	17
CCOC(=O)c1sc(NC(=O)Nc2ccc(F)cc2)nc1C	?	121*	?	?	-28%	93*
O=C(N/N=C/c1ccc(Cl)cc1)Nc1ccccc1	?	50*	nt	?	nt	39*
CC1CCN(C(=O)COC(=O)c2cc3ccccc3cc2O)CC1	-1%	59	nt	0%	nt	42*
Cc1ccc(NC(=O)c2cnccn2)cc1C	nt	nt	nt	nt	nt	34*
Cc1cccc2cc(CNCCCN3CCCC3=O)c(N3CCN4CCCC4C3)nc12 (stereo not given)	nt	nt	i	nt	-19%	nt
COc1ccc(C2(C)NC(=O)N(CC(=O)c3cc(C)n(C4CC4)c3C)C2=O)cc1OC (stereo not given)	-5%	nt	-8%	?	-10%	nt
O=C(/C=C/c1ccc(F)cc1)NCc1ccco1	?	94*	-14%	-4%	4%	46*
CCc1ccc(S(=O)(=O)c2cn(CC(=O)Nc3cccc(C)c3)c3ccc(Cl)cc3c2=O)cc1	11%[46.1 µM]	nt	-10%	6%[46.1 µM]	1%	nt
O=S1(=O)N=C(N2CCCC2)c2ccccc21	?	6	-14%	?	-2%	2
Cc1nn(C)cc1/C=N\NC(=O)c1csc2c1CCCC2	-8%	65*	-13%	?	-6%	65*
CCOC(=O)c1c(C)[nH]c(C(=O)C(Cc2ccccc2)N(C)C)c1C (stereo not given)	22%	34	1%	?	-15%	20*
SMILES	LASV entry inh	Shiga inhibitor	VACV mCherry inh	Marburg entry inh	Vaccinia Venus	Cycloheximide cs
CC(C)c1nnc(NC(=O)C2CCCCC2)s1	nt	20*	-11%	nt	-11%	13*
Cc1ccsc1/C=C1/SC(N2CCOCC2)=NC1=O	25%	42	nt	29%	nt	21
O=C(CCc1ccccc1)Nc1cccnc1	nt	104*	nt	nt	nt	13*
COc1ccc(C(=O)Nc2ccc(SC(F)F)cc2)cc1	15%	98*	-18%	?	-12%	49*
COc1ccccc1CNC(=O)CSc1cc(C)[nH]c(=O)n1	2%[46.1 µM]	nt	-16%	nt	-5%	nt
N#Cc1ccc(S(=O)(=O)NC2CCCCNC2=O)cc1 (stereo not given)	-17%	-3	-6%	25%	-4%	-3
CCOc1ccc2nc(Cl)c(C3CC(c4ccc(OC)cc4)=NN3S(C)(=O)=O)cc2c1 (stereo not given)	-2%[46.1 µM]	nt	15%	?	37%	nt
CNc1oc(/C=C/c2cccc(OC)c2)nc1C#N	nt	99*	nt	nt	nt	35*
Cc1ccc(Nc2nc3ccccc3s2)cc1	?	72*	-4%	?	-26%	29*
COc1ccc(Nc2nc(-c3ccccc3)c3ccccc3n2)cc1	4%	13	-13%	6%	-3%	-5
Cc1ccccc1NC(=S)NC(=O)CCc1ccccc1	-7%	18	nt	2%	nt	17*
CCc1ccc(NC(=O)Nc2ccon2)cc1	nt	62*	nt	nt	nt	68*
COCCCNC(=S)N/N=C/c1ccc(O)cc1	nt	15	nt	nt	nt	0
COC(=O)c1c(NC(=O)CN2CCC3(O)CCCCC3C2c2ccc(F)cc2)sc(C)c1C (stereo not given)	-8%	14	i	?	-13%	-2
COc1ccccc1CN1CCCC(n2cc(C(=O)N3CCCC3)nn2)C1 (stereo not given)	nt	nt	-9%	nt	-2%	nt
Cc1onc(-c2ccccc2)c1C(=O)Nc1ccc(S(=O)(=O)N2CCCC2)cc1	?	34	i	?	0%	19*
CCSc1ncccc1-c1nc2ccccc2[nH]1	6%	99*	nt	8%	nt	38*
O=C(NCCc1nc2ccccc2n1CCOc1ccc2ccccc2c1)C1CCCCC1	nt	nt	-26%	nt	-13%	nt
O=C(CSc1nnc(-c2ccccc2Cl)o1)N1CCCC1	2.8µM*	73*	14%	?	19%	51*
COc1ccc(CNC(=O)CCc2c(C)nn(-c3ccc(N4CCCC4)nn3)c2C)c(OC)c1	8%[46.1 µM]	nt	3%	nt	-8%	nt
CC1CN(S(=O)(=O)c2cccc(C(=O)NN3CCN(C)CC3)c2)CC(C)O1 (stereo not given)	2%	-11	-13%	22%	-9%	-4
CCOC(=O)c1ccc(N2C(=O)c3n[nH]c(C)c3C2c2ccccc2OC)cc1 (stereo not given)	-11%[46.1 µM]	nt	-6%	-5%[46.1 µM]	-1%	nt
CCOCCCN1C(=O)c2ccccc2CC1(C)C(=O)NC1CCCCC1 (stereo not given)	nt	nt	3%	?	-5%	nt
COc1ccc(/C=N/n2c(=S)n(C)c3ccccc32)cc1OC	-6%	3	nt	-26%	nt	6
